This test in a line: binders of probe aHhip on microarray, primary screen, stem cell growth factor project, biochemical, small-molecule microarray, fluorescence 635/667 (AID 1087).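 Also: score merges spot fluorescence at 667nm with spot signal to noise ratio.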 The note with it: higher = more signal.
Compound `C[C@H]1C2[C@H](Cc3ccccc3)NC(=O)[C@]23C(=O)N[C@H](Cc2ccccc2)C(=O)N[C@@H](Cc2ccccc2)C(=O)NC/C=C\C/C=C/C3[C@@H]2O[C@]12C` (stereo partly drawn) came in with a composite z-score of 0.122.

Compound `CO[C@]12C=C(Br)[C@@H](C[C@@H]1c1ccccc1)[C@@]1(CO1)C2=O` had a composite z-score of 0.0274. The compound `CO[C@H]1COC(=O)[C@@H](C)COC(=O)[C@H](Cc2ccccc2)NC(=O)CC=C[C@H]1C` gave a composite z-score of 0.0216.

(Values after PubChem BioAssay.)
